Laboratory results: PubChem BioAssay (NCATS)
Inconclusive results are not listed. The source made the active and inactive calls. Calls come from the whole dose curve; as a rule, active = well fitted inhibition curve with a large enough effect; inconclusive = small, poorly fitted or top-dose-only effect; inactive = no such curve, though single readings can be large or run the other way.

target: Retinaldehyde dehydrogenase 3 (Homo sapiens) (UniProt P47895); assay: qHTS for Inhibitors of the Aldehyde Dehydrogenase Family (ALDH1A3) Primary screen (AID 2061315); conditions: ALDH inhibition qHTS; series mostly up to 56 µM; activity change, negative = inhibition: at the top concentration;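 note: plate controls were DMSO vehicle for no effect and reference inhibitor for full effect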

Question: With `COC(=O)C1=CO[C@@H](O[C@@H]2O[C@H](CO[C@@H]3O[C@H](CO)[C@@H](O)[C@H](O)[C@H]3O)[C@@H](O)[C@H](O)[C@H]2O)[C@@H]2C(CO)=CC[C@H]12` as the compound, how does the “activity change, negative = inhibition” value read?
Answer: -5.7% [at 28 µM] (inactive)

Question: Which “activity change, negative = inhibition” value does the source give for `C/C=C(/C)C(=O)O[C@@H]1C[C@@H](OC(=O)/C(C)=C\C)[C@@]2(C)C3C(=O)C=C(C)C2C3C1(C)C` here?
Answer: 10.8% [at 28 µM] (inactive)

Question: How did the “activity change, negative = inhibition” value turn out when `C=C[C@@]1(C)CC(=O)C2[C@](C)(O1)[C@@H](OC(C)=O)[C@@H](O)[C@H]1C(C)(C)CCC[C@]21C` (stereo partly specified) was run?
Answer: -1.11% [at 16.9 µM] (inactive)

Question: With `C/C=C1\[C@H](O[C@@H]2O[C@H](CO)[C@@H](O)[C@H](O)[C@H]2O)OC=C(C(=O)O)[C@H]1CC(=O)OCCc1ccc(O)cc1` as the compound, how does the “activity change, negative = inhibition” value read?
Answer: 7.92% [at 28 µM] (inactive)

Question: `C=C(C(=O)O)C1CCC2(C)CCCC(C)(O)C2C1` (stereo unspecified) was tested. Which “activity change, negative = inhibition” value did it give?
Answer: -14.8% (inactive)

Question: `N#CC1C(=O)Nc2scc(-c3ccc(-c4ccccc4O)cc3)c2C1=O` (stereo unspecified) was tested. Which “activity change, negative = inhibition” value did it give?
Answer: 15.8% (inactive)

Question: How did the “activity change, negative = inhibition” value turn out when `C/C=C/C=C/C(O)=C1/C(=O)[C@]2(C)C(=O)[C@@](C)(O)[C@H]1[C@H]([C@@]1(C)OC(=O)C(C)=C1O)[C@H]2C(=O)CC/C=C/C` was run?
Answer: -6.34% [at 28 µM] (inactive)

Question: With `O=C(O)CC1(O)C(=O)Nc2ccccc21` (stereo unspecified) as the compound, how does the “activity change, negative = inhibition” value read?
Answer: 16.4% [at 81.8 µM] (inactive)

Question: With `O=C(O)Cc1cn([C@@H]2OC[C@@H](O[C@@H]3O[C@H](CO)[C@@H](O)[C@H](O)[C@H]3O)[C@H](O)[C@H]2O[C@@H]2O[C@H](CO)[C@@H](O)[C@H](O)[C@H]2O)c2ccccc12` as the compound, how does the “activity change, negative = inhibition” value read?
Answer: 10.5% [at 16.9 µM] (inactive)

Question: `Cc1cc(NC(=O)c2cccc(NC(=O)/C=C/CN(C)C)c2)ccc1Nc1nccc(-c2cccnc2)n1` was tested. Which “activity change, negative = inhibition” value did it give?
Answer: -0.441% (inactive)

Question: `CC1CCC2(CO)C(C(=O)O)=CCCC2C1(C)CCc1ccoc1` (stereo unspecified) was tested. Which “activity change, negative = inhibition” value did it give?
Answer: 3.7% (inactive)
